Results taken from PubChem BioAssay AID743383 (National Center for Advancing Translational Sciences (NCATS), 2014).
Activity calls are given as the source filed them. Calls come from the whole dose curve.

biological target: Phosphatidylinositol 5-phosphate 4-kinase type-2 alpha (Homo sapiens) (UniProt P48426); assay: qHTS for Inhibitors of PI5P4K: PI5P4K-alpha 32P-ATP TLC Secondary Assay for Probe SAR; conditions: recombinant PI5P4K-alpha, 32P-ATP TLC PI(4,5)P2 formation
Text: In addition to finding PI5P, we discovered the type II phosphatidylinositol 5-phosphate 4-kinase (PI5P4K) family (alpha, beta, gamma isoforms) that catalyze the conversion of PI5P to PI(4,5)P2. Alternatively, PI(4,5)P2 can also be synthesized through phosphatidylinositol-4-phosphate (PI4P) by the type I phosphatidylinositol 4-phosphate 5-kinases (PI4P5K). These PI5P4K enzymes therefore represent one way by which cells can regulate endogenous PI5P levels and play important roles in insulin signaling and in stress responses. […] A qHTS PI5P4K-alpha ADP-Glo assay was developed to identify specific modulators of human PI5P4K, phosphatidylinositol-5-phosphate 4-kinase (Type II PIPK). To confirm that the active compounds and their analogs were true and selective inhibitors, a secondary Thin-layer Chromatography (TLC) assay against recombinant PI5P4K-alpha, PI4P5K-alpha or PI5P4K-beta that utilize a radioactively labeled ATP were developed. The data herein are the result of the PI5P4Kalpha TLC assay. […]
The kinase reaction was carried out in a total of 50 microL of kinase buffer (50 mM HEPES pH 7.4 and 10 mM MgCl2) containing 20 microM of the lipids that were suspended by sonication. […] The radiolabeled product, PI(4,5)P2, was quantified with a phosphorimager (Molecular Dynamics, STORM840, GE Healthcare, Waukesha, WI, USA).

Sequence of Phosphatidylinositol 5-phosphate 4-kinase type-2 alpha (Homo sapiens) (P48426 whole entry, looked up, canonical isoform): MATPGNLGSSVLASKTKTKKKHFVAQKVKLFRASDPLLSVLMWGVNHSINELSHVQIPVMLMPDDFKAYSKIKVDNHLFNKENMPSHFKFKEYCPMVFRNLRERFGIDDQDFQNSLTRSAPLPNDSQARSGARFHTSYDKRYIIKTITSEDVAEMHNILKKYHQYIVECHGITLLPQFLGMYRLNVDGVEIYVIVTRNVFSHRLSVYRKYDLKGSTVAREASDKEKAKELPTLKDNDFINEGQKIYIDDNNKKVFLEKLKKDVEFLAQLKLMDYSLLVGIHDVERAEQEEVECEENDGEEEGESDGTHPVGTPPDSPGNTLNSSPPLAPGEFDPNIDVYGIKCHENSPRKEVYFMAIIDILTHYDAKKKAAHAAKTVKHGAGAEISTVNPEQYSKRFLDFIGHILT

Question: `O=C1Nc2ccc(C(=O)c3ccco3)cc2/C1=C/c1cc(Cl)c(O)c(Cl)c1` was tested. Which Potency did it give?
Answer: 18 nM (active)
